Measured values from PubChem BioAssay AID720707 (National Center for Advancing Translational Sciences (NCATS), 2013).
Screen size: about 360,000 compounds; about 270 (0.075%) were called active. Calls come from the whole dose curve; as a rule, active = well fitted activation curve with a large enough effect; inconclusive = small, poorly fitted or top-dose-only effect; inactive = no such curve, though single readings can be large or run the other way. Only a selection was taken, and actives are over-represented in it overall.

These compounds were tested against Rap guanine nucleotide exchange factor 3 (Homo sapiens) (UniProt O95398) (assay: qHTS for Agonist of cAMP-regulated guanine nucleotide exchange factor 3 (EPAC1): primary screen). Conditions: biochemical assay; series mostly up to 154 µM; activation: at the top concentration.
Excerpt: In multi-cellular eukaryotic organisms, the effects of cAMP are transduced by two ubiquitously-expressed intracellular cAMP receptors, the classic protein kinase A/cAMP-dependent protein kinase (PKA/cAPK) and the more recently discovered exchange protein directly activated by cAMP/cAMP-regulated guanine nucleotide exchange factor (EPAC/cAMP-GEF). Both PKA and EPAC are ubiquitously expressed in all tissues, and an increase in intracellular cAMP levels will lead to the activation of both PKA and EPAC. Therefore, careful dissections of the individual role and relative contribution of EPAC and PKA within the overall cAMP signaling in various model systems are critical for further elucidating the mechanism of cAMP signaling. To date no EPAC-specific antagonists and agonist, as well as isoform-specific agonists have been reported, and developing EPAC-specific pharmacological probes to determine the physiological functions that EPAC play in the overall cAMP-mediated signaling remains a major challenge within the research field. Furthermore, identified regulators of EPAC may lead to new mechanism-based therapeutic strategies specifically targeting the EPAC / cAMP-signaling components as EPAC has been implicated to play important roles in major human pathological conditions such as diabetes, heart disease, and cancer.
This qHTS will be used to screen the Molecular Libraries Small Molecule Repository (MLSMR) as a concentration-titration series using the NCGC unique quantitative screening (qHTS) platform to find activators for EPAC1. In addition, this assay will also be used as a counterscreen for the EPAC2 qHTS. This fluorescent based assay is developed and validated for EPAC1 that measures exchange using EPAC effector Rap1 complex with BODIPY-GDP, a GDP analog with a tethered fluorophores. Activators are identified by monitoring the change in fluorescence signal as the exchanged free BODIPY-GDP has a reduced fluorescence compared to Rap1-bound BODIPY-GDP. Increase in signal (activation) is the desired outcome for the EPAC1 agonist while no activity in this assay is desired for the EPAC2 agonist counterscreen.
[1] de Rooij, J., Zwartkruis, F. J., Verheijen, M. H., Cool, R. H., Nijman, S. M., Wittinghofer, A., and Bos, J.L. (1998) Nature 396, 474-477
NIH Chemical Genomics Center [NCGC]
NIH Molecular Libraries Probe Centers Network [MLPCN]
Assay Submitter (PI): Xiaodong Cheng, The University of Texas Medical Branch
Briefly, three uL of reagents (100 nM EPAC1, 250 nM RAP1B-BODIPY-GDP, 50 uM GDP) were dispensed into a 1536-well Greiner black solid-bottom medium binding assay plate. Controls and test compounds (23 nL) were transferred to the plate via a Kalypsys pin tool equipped with a 1536-pin array. The plates were centrifuged at 1,000 rpm for 15 seconds followed by 5 minute incubation at room temperature. The assay plates were read at 5 minute intervals for 30 minutes in the ViewLux plate reader using 480nm excitation and 540nm emission filters. The results were normalized to the agonist positive control of 6.5 mM cAMP.
Note: nearly all actives have a fitted effect of over 60% in size.
Potency is the fitted concentration of half-maximal effect.

Sequence of Rap guanine nucleotide exchange factor 3 (Homo sapiens) (O95398 whole entry, looked up): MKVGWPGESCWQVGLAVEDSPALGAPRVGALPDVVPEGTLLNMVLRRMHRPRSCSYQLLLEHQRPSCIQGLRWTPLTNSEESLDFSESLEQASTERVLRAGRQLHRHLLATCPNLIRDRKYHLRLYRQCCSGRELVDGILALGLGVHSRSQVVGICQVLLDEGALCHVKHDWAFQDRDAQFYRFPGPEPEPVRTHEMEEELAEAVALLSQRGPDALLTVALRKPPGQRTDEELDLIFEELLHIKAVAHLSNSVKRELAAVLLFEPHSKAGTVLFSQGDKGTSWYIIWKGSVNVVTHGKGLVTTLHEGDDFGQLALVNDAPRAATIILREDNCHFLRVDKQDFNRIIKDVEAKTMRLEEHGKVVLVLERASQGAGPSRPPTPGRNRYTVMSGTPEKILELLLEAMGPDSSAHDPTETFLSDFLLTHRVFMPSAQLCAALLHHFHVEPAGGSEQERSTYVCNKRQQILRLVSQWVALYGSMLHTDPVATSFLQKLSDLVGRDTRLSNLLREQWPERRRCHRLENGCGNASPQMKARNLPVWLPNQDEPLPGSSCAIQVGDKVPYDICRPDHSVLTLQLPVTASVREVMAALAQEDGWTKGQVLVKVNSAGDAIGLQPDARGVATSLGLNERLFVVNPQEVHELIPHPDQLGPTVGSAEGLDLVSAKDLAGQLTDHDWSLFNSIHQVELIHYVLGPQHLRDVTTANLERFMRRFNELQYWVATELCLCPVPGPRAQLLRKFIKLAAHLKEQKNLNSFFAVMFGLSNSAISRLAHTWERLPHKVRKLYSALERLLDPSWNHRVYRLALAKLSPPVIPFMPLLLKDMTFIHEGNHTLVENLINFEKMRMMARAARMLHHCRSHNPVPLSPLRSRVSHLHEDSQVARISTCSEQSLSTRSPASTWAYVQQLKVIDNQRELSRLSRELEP

Compound	activation	Potency
Cc1nn2c(NCCN(C)C)c3c(nc2c1-c1ccccc1)CCC3	1.01% (inactive)	
C[C@H]1CN([C@@H](C)CO)C(=O)CCCn2cc(nn2)CO[C@@H]1CN(C)S(=O)(=O)c1cccc(C#N)c1	1.15% (inactive)	
COc1ccc(-c2cc(NC=O)c3ncc(-c4ccccc4)n3c2)cc1OC	9.19% (inactive)	
COC(=O)/C=C(\Oc1ccccc1)C1(O)CCCCC1	-5.2% (inactive)	
CCOc1ccc(NS(=O)(=O)c2ccc(Cl)c(C(=O)N(C)Cc3cccnc3)c2)cc1	-9.4% (inactive)	
COCC1CCCCN1C(=O)c1cc(COc2ccc(C)c(C)c2)on1 (stereo not given)	-12.2% (inactive)	
COC(=O)c1ccccc1NC(=O)CSc1nc2c(c(=O)[nH]1)CCC2	5.97% (inactive)	
Cc1ccc(CNC(=O)c2cccc3c2C(=O)c2ccc(N4CCC(C)CC4)cc2S3(=O)=O)cc1		89.1 µM (active)
CSc1nnc2c(n1)OC(c1ccsc1)N(C(C)=O)c1ccccc1-2 (stereo not given)	-0.63% (inactive)	
CCCCNC(=O)N1CCCC(N(C)CCc2ccc(OC)c(OC)c2)C1 (stereo not given)	-9.76% (inactive)	
O=C(O)CCCCCCCCCC[n+]1ccccc1	1.29% (inactive)	
CC(NC(=O)CCC(=O)N1CCN(S(=O)(=O)c2ccc(Cl)cc2)CC1)c1ccccc1 (stereo not given)	4.86% (inactive)	
O=c1cccc(-c2ccc(Br)cc2)o1	1.51% (inactive)	
O=C(O)CSCNC(=O)CC12CC3CC(CC(C3)C1)C2	2.38% (inactive)	
CC(Cc1cccs1)NC(=O)c1cccc(Cl)c1 (stereo not given)	5.93% (inactive)	
Cc1cc(NC(=O)/C=C/C(=O)N(c2ccccc2C)C(C(=O)NC2CCCC2)c2ccc(F)cc2)no1 (stereo not given)	15.6% (inactive)	
O=c1c2ccccc2ccc2ccc(P(=O)(O)O)cc12	-18% (inactive)	
Cc1ccc(OCC(=O)Nc2ccccc2Sc2ccc(Cl)cc2)c([N+](=O)[O-])n1	21.3% (inactive)	
Cc1ccc(CCNC(=O)C2CCN(S(=O)(=O)N3CCCC3)CC2)cc1	-0.549% (inactive)	
COc1ccc(N2CCN(C(CNS(=O)(=O)c3ccc(C)cc3)c3ccccc3)CC2)cc1 (stereo not given)	8.4% (inactive)	
O=C(O)c1cccnc1NC1CCCC1	8.94% (inactive)	
CCC1CCCCN1C(=S)Nc1ccc(S(=O)(=O)Nc2ncccn2)cc1 (stereo not given)	12.6% (inactive)	

Compound	activation	Potency
Cc1cc(C)n2nc(C(=O)N(C)C(c3ccccc3)c3ccccc3)nc2n1	-4.38% (inactive)	
Cc1nn(C)cc1N1C(=O)c2cccc3c(N)ccc(c23)C1=O		89.1 µM (active)
CC(=O)Nc1ccc(NC(=O)CN2C(=O)COc3ccc(S(=O)(=O)N4CCCCC4)cc32)cc1	15.4% (inactive)	
NS(=O)(=O)c1ccc(N=Cc2ccc(Br)s2)cc1	5.66% (inactive)	
COC(=O)c1cc(NC(=O)CN2CCC(C(N)=O)(N3CCCCC3)CC2)cc(C(=O)OC)c1	5.47% (inactive)	
Nc1ccc2nc3c(=O)[nH]c(=S)[nH]c3nc2c1		89.1 µM (active)
CC1(C)CC(=O)c2c(n(S(=O)(=O)c3ccccc3)c3ccc(NS(=O)(=O)c4ccccc4)cc23)C1	2.81% (inactive)	
CCOC(=O)c1ccccc1NC(=O)COC(=O)CCC(=O)N1CCOCC1	3.89% (inactive)	
Cc1ccsc1CNn1cnnc1SCc1ccccc1F	10.8% (inactive)	
O=C(c1cnn2ccccc12)N1CCc2ccccc21	-2.29% (inactive)	
COc1ccc(-n2c(SCC(=O)Nc3ccc4c(c3)OCO4)nnc2C(C)N2CCCCC2)cc1 (stereo not given)	6.7% (inactive)	
CC(=O)N[C@H]1[C@H]([C@H](O)[C@H](O)CO)OC(C(=O)O)=C[C@@H]1O	-3.76% (inactive)	
CC(=O)Nc1ccc(S(=O)(=O)N(C)CC(=O)NCCC2=CCCCC2)cc1	-4.75% (inactive)	
NS(=O)(=O)c1cc(C(=O)OCC(=O)NNC(=O)c2ccccc2)ccc1Cl	9.9% (inactive)	
CC(=O)NC(C)(C)C1CC=C(C)/C(=N\O)C1 (stereo not given)	1.89% (inactive)	
CCOC(=O)[C@]12CCCC=C1N(Cc1ccc(Cl)cc1Cl)C(=O)[C@H](CC(=O)N1CCCCC1)C2	-4.78% (inactive)	
COc1cc(NS(=O)(=O)c2ccc(N/C=C(\C=O)c3nc4cc(Cl)ccc4o3)cc2)nc(OC)n1	-5.9% (inactive)	
COc1ccc([N+](=O)[O-])cc1NC(=O)C(C)OC(=O)C1c2ccccc2Oc2ccccc21 (stereo not given)	5.45% (inactive)	
Cn1cnc([N+](=O)[O-])c1Nc1ccccc1O	-3.09% (inactive)	
COc1cc(C(=O)NCC(c2ccco2)N2CCCC2)ccc1OCc1ccccc1 (stereo not given)	5.29% (inactive)	
Cn1c(=O)[nH]c(=O)c2c1nc(N(CCO)Cc1ccccc1)n2Cc1ccccc1Cl	-2.01% (inactive)	
COC(=O)C(C(=O)Nc1cccc(C)n1)C1CCCCCC1 (stereo not given)	2.99% (inactive)	

Compound	activation	Potency
C=CCN1CCN(c2ccncc2S(=O)(=O)N2CCN(C)CC2)CC1	8.73% (inactive)	
CN(C)c1ccc(C2Nc3ccccc3C(=O)N2NS(=O)(=O)c2ccccc2)cc1 (stereo not given)	12.9% (inactive)	
CC(=O)Nc1ccc(S(=O)(=O)N2CCN(C(=O)c3ccccc3F)CC2)cc1	2.19% (inactive)	
O=C(COc1ccccc1)N1CCN=C1SCc1cccc(F)c1	-1.1% (inactive)	
C=CCNC(=O)COC(=O)CNC(=O)c1cc(Cl)cc([N+](=O)[O-])c1	7.93% (inactive)	
C[C@@H]1CN([C@H](C)CO)C(=O)c2cc(NC(=O)NC3CCCCC3)ccc2O[C@H]1CN(C)S(C)(=O)=O	-3.15% (inactive)	
CCn1cc(CN2CCN(CC(C)(C)C)C(CCO)C2)c2ccccc21 (stereo not given)	-3.98% (inactive)	
CCOC(=O)N1CCC(N(CCOC)C(=O)Nc2ccc(C)c(C)c2)CC1	7.87% (inactive)	
CN1C(=O)c2cccc3c(N)ccc(c23)C1=O		126 µM (active)
COc1ccccc1NC(=O)CSc1nnc(CNC(=O)c2ccccc2F)o1	-8.7% (inactive)	
CCCn1c(C)cc(/C=C(\C#N)C(=O)OCC(=O)N(C)c2c(N)n(Cc3ccccc3)c(=O)[nH]c2=O)c1C	5.74% (inactive)	
CCOC(=O)C1CCN(Cc2ccc(-c3ccccc3)cc2)CC1	12% (inactive)	
COc1cc(OC)cc(C(=O)NCC(=O)N2CCCCCCC2)c1	-5.76% (inactive)	
Cc1ccc(-c2nc(C)sc2CC(=O)OCC(=O)Nc2c(F)cccc2F)cc1	10.9% (inactive)	
O=C(NCc1ccco1)c1ccc(CS(=O)(=O)Cc2ccc(F)cc2)o1	3.97% (inactive)	
COc1ccc2c3c1O[C@H]1C[C@@H](O)C=C[C@@]31CCN(C)C2	5.28% (inactive)	
Cc1sc2ncn(CC(=O)NCCCC(=O)N(C)Cc3ccccc3)c(=O)c2c1C	-8.88% (inactive)	
Cc1ccsc1-c1nc(CSCC(=O)NCCN2CCCC2)c(C)o1	8.65% (inactive)	
COC(=O)C(Cc1c[nH]c2ccccc12)NC(=O)CCNC(=O)c1ccco1 (stereo not given)	-7.71% (inactive)	
Cc1cc(Cl)ccc1NNC(=O)c1snnc1C	-2.36% (inactive)	
CCOC(=O)c1ccccc1NC(=O)COC(=O)C(Cc1c[nH]c2ccccc12)NC(C)=O (stereo not given)		112 µM (active)
